HGIII-sPLA2 inh: Blocks human group III sPLA2 activity; Q9NZ20; QFRET BODIPY PC-A2 liposome hydrolysis, fluorescence; inhibition, % at 12.2 µM; hit rate 0.56% among 370,000; AID 743126;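 active means inhibition above mean plus 3 SD of compounds lying within the high and low control bounds, cut at about 19% in these data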
NadD block: blocks S. aureus nicotinate mononucleotide adenylyltransferase; inhibition, % at 20 µM; purified NadD enzyme, colorimetric absorbance read-out; hit rate 0.78% among 360,000; in the data active means inhibition above about 26%
DAGLB inh: diacylglycerol lipase beta (human) inhibition. Q8NCG7. HEK293T DAGLB membrane lysate, EnzChek fluorogenic substrate. inhibition, % at 5.17 µM. hit rate 0.059% among 340,000; in the data active means inhibition above about 34%
Neddyl block: inhibitors of human cullin neddylation. inhibition, % at 25 µM. TR-FRET cullin neddylation, biochemical. hit rate 0.58% among 360,000. AID 651699. P61081+Q13564; in the data active means inhibition above about 36%
ARNT TACC3 PPI: disruptors of human ARNT/TACC3 interaction. AlphaScreen His-ARNT PAS-B/GST-TACC3 binding, luminescence; TACC3 fragment carries E629A point mutation. inhibition, % at 9.99 µM. hit rate 0.66% among 390,000. AID 623870;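 active means mean inhibition of replicates at least 50% and at least half of replicates each reaching 50%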
NadD conf: confirmation of Staphylococcus aureus NadD inhibitors. hit rate 13% among 2,000. purified S. aureus NadD, colorimetric enzyme assay. shares compounds with NadD block. inhibition, % at 20 µM. AID 624309; in the data active means inhibition mostly above about 42%, no sharp cut-off; inactive means mostly below about 42%
Large screens that a line does not name were inactive (follow-up assays come after a bar, where shown). Most compounds without a hit are left out; they make up all but 2% or so of the library.

O=C(Nc1ccc(F)cc1)Nc1ccc(N2CCCC2)c(S(=O)(=O)Nc2ccccc2Cl)c1	NadD block 30 | NadD conf inactive
CCc1nnc(NS(=O)(=O)c2ccc(NS(=O)(=O)c3ccccc3[N+](=O)[O-])cc2)s1	none
COCCn1c(=NC(=O)c2ccc(S(=O)(=O)N3CCc4ccccc4C3)cc2)sc2cc(S(N)(=O)=O)ccc21	NadD block 70.8 | NadD conf inactive
Cc1ccc(S(=O)(=O)Nc2ccccc2C(=O)Nc2nc(-c3ccc(F)cc3)cs2)cc1	NadD block 32 (not shown: Neddyl block) | NadD conf 48
COc1ccc(NC(=O)N(C)C[C@H]2Oc3ncc(C#CC(C)C)cc3C(=O)N([C@@H](C)CO)C[C@H]2C)cc1	none (no result: HGIII-sPLA2 inh, NadD block, DAGLB inh, Neddyl block)
CC(C)C[C@H]1CNC(=S)N1C[C@H]1CCCN1C[C@H](Cc1ccc(O)cc1)N1C[C@H](Cc2ccccc2)N(CC2CCCCC2)C1=S	none (no result: DAGLB inh, ARNT TACC3 PPI)
COc1ccccc1NS(=O)(=O)c1cc(NC(=O)Nc2ccccc2)ccc1N1CCCCC1	NadD block 35 (no result: ARNT TACC3 PPI) | NadD conf inactive
CCCCOc1ccccc1NC(=O)CC1Nc2ccccc2NC1=O (configuration not stated)	NadD block 31 | NadD conf inactive
CCCNc1c(F)c(F)c2c(C)c3ccccc3nc2c1F	NadD block 39 | NadD conf inactive
COCC#Cc1ccc2c(c1)O[C@@H](CN(C)Cc1ccc(F)cc1)[C@H](C)CN([C@@H](C)CO)S2(=O)=O	none (no result: HGIII-sPLA2 inh, NadD block, DAGLB inh, Neddyl block)
COc1ccccc1S(=O)(=O)N1CC[C@@H]2[C@@H](CO)Nc3ccc(-c4cccc(C#N)c4)cc3[C@@H]21	none (no result: HGIII-sPLA2 inh, NadD block, DAGLB inh, Neddyl block)
FC(F)(F)c1ccc(CN2C[C@@H]3C(c4ccccc4)C4(c5cccnc5)CC3(C4)[C@H]2c2ccccc2)cc1 (some centres not stated)	none
C[C@@H]1CN([C@H](C)CO)S(=O)(=O)c2ccc(C#Cc3ccncc3)cc2O[C@@H]1CN(C)C(=O)C1CCOCC1	none (no result: HGIII-sPLA2 inh, NadD block, DAGLB inh, Neddyl block)
COc1ccc(S(=O)(=O)Nc2ccc3c(c2)CC(=O)N([C@H](C)CO)C[C@H](C)[C@@H](CN(C)C(=O)NC2CCCCC2)O3)cc1	none (no result: HGIII-sPLA2 inh, NadD block, DAGLB inh, Neddyl block)
O=C(Nc1ccc(Cl)c(Cl)c1)Nc1ccc(N2CCCC2)c(S(=O)(=O)Nc2ccccc2Cl)c1	NadD block 31 | NadD conf inactive
Cc1ccc(O)c(C(=O)c2cnc3c(c2)c(-c2ccc(F)cc2)c(C#N)c(=O)n3C)c1	NadD block 28 | NadD conf inactive
COCCCN=C1NN=C(c2cc(C)n(-c3ccccc3F)c2C)CS1	none (no result: ARNT TACC3 PPI)
Cn1cnnc1Sc1cc(N2CCN(S(=O)(=O)c3ccc(Cl)c(Cl)c3)CC2)ccc1[N+](=O)[O-]	NadD block 42 | NadD conf inactive
C=CCn1c(=NC(=O)c2ccc(S(=O)(=O)N3CCc4ccccc4C3)cc2)sc2cc(S(N)(=O)=O)ccc21	NadD block 32.2 | NadD conf inactive
COc1cc(/C=N/NC(=S)Nc2cccc(S(=O)(=O)N(C)C)c2)cc(OC)c1O	none
C[C@H](O)C#Cc1ccc2c(c1)O[C@@H](CN(C)C(=O)C1CCC1)[C@H](C)CN([C@@H](C)CO)S2(=O)=O	none (no result: HGIII-sPLA2 inh, NadD block, DAGLB inh, Neddyl block)
COc1ccc(/C=C/C(=O)NC(=S)NNC(=O)[C@H]2C[C@@H]2c2ccccc2)cc1OC	NadD block 59 | NadD conf inactive
Cc1cc(-c2csc(NC(=O)c3ccccc3C(F)(F)F)n2)c(C)n1Cc1ccccc1	NadD block 33 | NadD conf inactive
Cc1cc(C)n(-c2cc(N3CCN(S(=O)(=O)c4ccc5ccccc5c4)CC3)ccc2[N+](=O)[O-])n1	NadD block 50.1 | NadD conf inactive
O=C(Nc1ccc(N2CCCCC2)c(S(=O)(=O)Nc2ccccc2Cl)c1)c1cccnc1	none
Cc1ccc(S(=O)(=O)N/N=C/c2cccn2-c2ccc(Cl)cc2)cc1	none
COc1cc(OC)cc(C2=Cc3ccccc3C(CC(=O)c3ccco3)N2c2ccc(-c3cccnc3)cc2)c1 (configuration not stated)	NadD block 35 (no result: DAGLB inh, ARNT TACC3 PPI) | NadD conf inactive
CCOc1cc2c3c(c1)C(C)=CC(C)(C)N3C(=O)C2=O	none
COC(=O)Cn1c(=NC(=O)c2ccc(S(=O)(=O)N3CCc4ccccc4C3)cc2)sc2cc(OC)ccc21	none
